Compounds with a hit are over-represented: about 21% of the library has one in this group of screens.
TDP1 cell noCPT – qHTS for Inhibitors of human tyrosyl-DNA phosphodiesterase 1 (TDP1): qHTS in cells in absence of CPT. DT40 Tdp1-/- hTDP1 cells, no CPT, ATP luminescence, 48 h. Potency, µM (titrated, usually from 46.2 µM), for the others: at the top dose activity change, negative = growth inhibition, hits mostly inhibitors. 15% of 420,000 active; note: potency is the fitted concentration of half-maximal effect; nearly all actives have a fitted effect of over 55% in size
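Chicken DT40 Tdp1-/- cells stably complemented with human TDP1 were seeded at 400 cells/well with DMSO in place of 20 nM camptothecin. After compound pinning, cells grew at least 48 hr at 37 °C; viability read by CellTiter-Glo luminescence.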
Gal4-VP16 FLuc – inhibits Gal4-VP16 luciferase reporter, ROR gamma counter-screen. Potency, µM (series often up to 53.6 µM), inactives show top-dose activity, negative = inhibition, actives largely listed as inhibitors. Drosophila S2 Gal4-VP16 UAS-luciferase, luminescence, 20 h. AID 2546. 3.5% of 310,000 active;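 note: Gal4-VP16 expression switched on by copper sulfate through the metallothionein promoter; potency is the fitted concentration of half-maximal effect; nearly all actives have a fitted effect of over 50% in size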
ELG1 repair inh – blocks ELG1-dependent DNA repair in HEK293T cells; HEK293T ELG1-luciferase reporter, luminescence, 16 h; DNA damage induced by 5-fluorouridine; Potency, µM (top dose mostly 46.1 µM), for inactives: at the highest dose activity change, negative = inhibition, usual class: inhibitors; 2.3% of 330,000 active; AID 504467; note: potency is the fitted concentration of half-maximal effect; nearly all actives have a fitted effect of over 55% in size
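DMSO vehicle served as the neutral condition. Each well held 2,000 cells given 5-fluorouridine plus compound; after 16 hr at 37 °C/5% CO2, ONE-Glo was added and luciferase measured 30 min later.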
RORg inh – inhibitors of mouse ROR gamma transcriptional activity; Drosophila S2 Gal4-RORgamma UAS-luciferase reporter, 20 h; 5.4% of 310,000 active; Potency, µM (top dose mostly 53.6 µM), without a hit: at the top dose activity change, negative = inhibition, most hits filed as inhibitors; P51450; note: potency is the fitted concentration of half-maximal effect; nearly all actives have a fitted effect of over 60% in size
Target sequence (P51450 whole entry, looked up, the tested form may be a part): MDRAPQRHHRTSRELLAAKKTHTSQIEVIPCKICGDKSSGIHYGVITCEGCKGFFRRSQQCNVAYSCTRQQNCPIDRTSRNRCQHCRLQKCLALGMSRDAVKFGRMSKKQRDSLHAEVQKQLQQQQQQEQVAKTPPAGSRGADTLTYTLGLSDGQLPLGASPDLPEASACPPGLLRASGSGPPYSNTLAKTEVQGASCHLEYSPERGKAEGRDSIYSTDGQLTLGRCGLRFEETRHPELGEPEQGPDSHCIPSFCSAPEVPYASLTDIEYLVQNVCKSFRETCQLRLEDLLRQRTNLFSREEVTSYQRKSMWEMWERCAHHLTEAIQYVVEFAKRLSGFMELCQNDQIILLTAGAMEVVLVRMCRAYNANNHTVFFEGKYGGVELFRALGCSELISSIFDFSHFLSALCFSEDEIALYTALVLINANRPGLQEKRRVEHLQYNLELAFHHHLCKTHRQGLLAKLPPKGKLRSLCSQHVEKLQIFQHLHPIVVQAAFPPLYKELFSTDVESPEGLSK
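In this cell-based reporter format, copper sulfate (700 uM final) drives Gal4–ROR gamma fusion expression from a metallothionein promoter in Drosophila Schneider cells; compounds preincubated 1 hr, reporter read after 20 hr at ambient temperature.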
TDP1 cell CPT – growth inhibition of DT40 Tdp1-/-;hTDP1 cells with camptothecin (screen for TDP1 inhibitors) | Potency, µM (doses to about 46.2 µM), without a hit: at the highest dose activity change, negative = growth inhibition, most hits filed as inhibitors | 12% of 420,000 active | AID 686979 | chicken DT40 Tdp1-/-;hTDP1 cells + 20 nM CPT, ATP luminescence, 48 h; note: potency is the fitted concentration of half-maximal effect; nearly all actives have a fitted effect of over 55% in size
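Chicken DT40 Tdp1-/- cells stably complemented with human TDP1 were seeded at 400 cells/well in medium containing 20 nM camptothecin, exposed to pin-transferred compounds, and grown at 37 °C for at least 48 hr. Viability was read as ATP luminescence.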
IL-1B inflam inh – inhibitors of inflammasome signaling (IL-1 beta secretion) | AID 743279 | THP-1 LPS/ATP IL-1B secretion, AlphaLISA, 16 h; hits give low values | 4.7% of 360,000 active | activity change, % at 57.5 µM; in the data active = activity change below about -50%; inconclusive = mostly about -30% to -49%
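THP-1 cells pretreated 1 hr with compounds (up to 57.5 uM final), then stimulated with LPS (250 ng/mL final) plus ATP (1.25 mM final); secreted IL-1B measured by AlphaLISA after 16 hr, decreased signal indicating inhibition.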
The depositor's hits bear a star; ? = inconclusive; . = not tested or not shown; ! = repeats disagree; [ ] = dose if it differs, or a comment. Unless noted, calls come from the whole dose curve; as a rule, active = well fitted curve in the direction sought with a large enough effect; inconclusive = small, poorly fitted or top-dose-only effect, or another doubt; inactive = no such curve, though single readings can be large; an effect the other way counts as inactive or inconclusive. % is set by controls: 0 for no effect and ±100 for the full control effect.

SMILES	TDP1 cell noCPT	Gal4-VP16 FLuc	ELG1 repair inh	RORg inh	TDP1 cell CPT	IL-1B inflam inh
COCC(=O)N1CCC2(CC1)CN(Cc1ccc(C#N)cc1)C2	-55.1%	9.4%	.	17.8%	-47.7%	.
COc1cccc(CNS(=O)(=O)c2ccc3c(c2)C(C(C)C)C(=O)N3)c1 (centres undefined)	13µM*	.	.	.	?	.
Cc1ccc(NC(=O)CCNC(=O)c2ccc(Br)cc2)cc1S(=O)(=O)N1CCCCCC1	16.4µM*	.	?	.	?	5.9
CC1(C)CC(=O)C(C=Nc2ccc(C(=O)c3ccccc3)cc2N=CC2=C(O)CC(C)(C)CC2=O)=C(O)C1	?	-8.6%	-4.7%	15.8µM*	?	9.7
CCOC(=O)C1CCCN(C(=O)C2CCN(S(=O)(=O)c3ccc4ccccc4c3)CC2)C1 (centres undefined)	?	-9.2%	11.4%	24.1%	?	-0.2
CCOC(=O)c1ccc(N2CCN(c3cc(Cl)ccc3C)CC2)c(NC(=O)Nc2ccc(OCC)cc2)c1	13µM*	.	.	.	?	.
Nc1nc2c(s1)CCc1ccccc1-2	4.3%	4.0%	?	13.7%	-15.1%	-5.7
CCOC(=O)c1ccc(NC(=S)NNC(=O)C2(C)CC2(Cl)Cl)cc1 (centres undefined)	?	-8.5%	1.1%	1.2%	-11.3%	3.3
Cc1cccc(C(=O)N2CCC(Cc3ccccc3)CC2)c1[N+](=O)[O-]	6.51µM*	-3.0%	?	-2.7%[10 µM]	8.2µM*	-86.9*
CC1=C(C(=O)N(C(C)C)C(C)C)CC(CC(=O)NCCCCc2ccccc2)C(=O)N1CCCN1CCCC1=O (centres undefined)	-29.2%	.	.	.	-0.9%	-0.5
Cc1ccc(Nc2cc(C)nn2-c2nc(C)cc(C)n2)cc1	5.8µM*	3.16µM*	14.6µM*	?	5.8µM*	-27.7
Cc1cc2nc(C)n(CCCNC(=O)Nc3ccc(C#N)cc3)c2cc1C	?	-5.5%	-10.1%	14.1%	?	8.8
O=C(Cc1c(O)c2ccccc2[nH]c1=O)OC1CCCCC1	-18.9%	-2.0%	9.7%	24.7%	-0.2%	22.4
COc1ccc(NC(=O)CNc2cccc(S(=O)(=O)N3CCCCCC3)c2)c([N+](=O)[O-])c1	?	.	10.0%	.	?	0.0
COc1ccc(NC(=O)CSc2ccc(F)cc2)cc1S(=O)(=O)N1CCCCC1	-85.4%	3.7%	5.1%	?	20.6µM*	-5.1
S=C(NCc1ccccn1)Nc1ccc(Br)cc1Cl	-9.3%	?	?	7.08µM*	1.8%	-20.8
CC1CC=CC2C1C(=O)N(Cc1ccccc1)C2c1ccc(-c2ccc(N(C)C)cc2)cc1F (centres undefined)	.	-6.6%	.	40.0%	.	.
CC(C)c1ccc(C2NC(=O)NC3=C2CCc2ccccc23)cc1 (centres undefined)	14.6µM*	12.5%	-11.6%	12.9%	13µM*	-5.6
CCCCOc1ccc(C(=O)NCCS(=O)(=O)N2CCN(c3ccccc3OC)CC2)cc1	7.31µM*	.	.	.	5.8µM*	.
Cc1ccc(C2(C)NC(=O)N(CC(=O)N3CCN(S(=O)(=O)c4cccs4)CC3)C2=O)cc1 (centres undefined)	-25.8%	.	2.5%	.	-15.9%	14.3
O=C(Nc1ccc2c(c1)CCCN2C(=O)c1ccccc1)c1ccccc1	14.6µM*	13.9%	?	?	?	-29.7
S=C(NCCC(c1ccccc1)c1ccccc1)Nc1cccc(Cl)c1	14.6µM*	15.8µM*	-1.3%	5.01µM*	?	0.1
Cn1cc(Br)c(C(=O)N/N=C/c2cc3ccccc3nc2Cl)n1	20.6µM*	22.4%	7.2%	28.8%	?	-24.2
CCCCCCCNC(=O)C1(CC2CC(c3cccc(Br)c3)=NO2)CCN(C(=O)c2ccccc2)CC1 (centres undefined)	?	.	-28.3%	.	?	-10.6
COc1ccccc1NC(=O)NCCc1ccccc1	11.0%	-4.6%	-5.5%	10.7%	-15.5%	-24.1
SMILES	TDP1 cell noCPT	Gal4-VP16 FLuc	ELG1 repair inh	RORg inh	TDP1 cell CPT	IL-1B inflam inh
CCCNC(=O)COc1nc2ccccc2nc1N1CCOCC1	6.8%	-9.1%	-1.1%	2.9%	?	2.8
CCN(CC)CCn1c2ccccc2c(=O)c2c(O)ccc(O)c21	20.6µM*	.	.	.	7.31µM*	-2.7
CN(C(=O)c1cccc(NC(=O)Cc2cccc(NC(=O)C3CCCN(C(=O)c4ccccc4)C3)c2)c1)C1CC1 (centres undefined)	?	.	.	.	-11.8%	20.0
CC(C)n1c(SCc2ccccc2F)nc2c1c(=O)n(C)c(=O)n2C	25.9µM*	-1.1%	?	20.4%	20.6µM*	46.5
COc1ccc(-c2nc3c(C#N)c[nH]n3c2NC2CCCC2)c(OC)c1	?	.	.	.	11.6µM*	.
COc1cccc(/C=C/c2nc(C#N)c(NCCc3ccccc3)o2)c1	14.6µM*	.	.	.	?	.
COc1cc(OC)cc(C(=O)N2CC(=O)Nc3ccccc32)c1	1.3µM*	-15.9%	?	-2.7%	1.46µM*	37.1
O=C(NCc1cccs1)c1ccc2sc([C@H]3C[C@H](O)[C@@H](CO)O3)nc2c1	-23.2%	.	.	.	-15.4%	22.6
Clc1ccc(-c2c[n+](Cc3ccc(Br)cc3)c3n2CCCCC3)cc1	2.59µM*	11.2µM*	?	?	2.59µM*	-62.0*
O=c1c2ccccc2sn1-c1ccc(Cl)cc1Cl	2.91µM*	.	.	.	6.51µM*	-105.5*
CC(=O)c1cc2cccc(OC3(C)CCN(Cc4ccc5ccccc5c4)C3)c2o1 (centres undefined)	?	.	.	.	18.4µM*	-2.9
O=C(O)CCc1cccc2ccccc12	-17.3%	.	.	.	0.2%	.
O=C(COc1ccccc1Cl)N(Cc1ccco1)Cc1ccco1	23.1µM*	.	.	.	?	.
Cc1ccc([C@H]2C[C@@H](n3cc(-c4ccc(F)cc4)nn3)[C@H](O)CN2C(=O)C2CCCCC2)cc1	?	.	.	.	3.5%	-25.7
Cc1cc2c(n1-c1ccc(C(=O)NCC(C)c3ccccc3)cc1)CCCC2 (centres undefined)	14.6µM*	.	.	.	23.1µM*	.

Screening results (PubChem BioAssay)
